Results reported in PubChem BioAssay AID651674 (The Scripps Research Institute Molecular Screening Center, 2012).
The whole screen tested about 2,200 compounds, of which about 1,700 (77%) were called active. The set was probably picked from earlier hits. These entries were drawn from the full list. A number with no mark means an inactive call.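 How the source made its calls: active means mean inhibition across replicate wells exceeding the computed hit threshold (cut at about 13% in these data); inactive means the rest.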

Target: Hepatocyte nuclear factor 4-alpha (Homo sapiens) (UniProt P41235)
Experiment: HNF4 dimerization inhibitors, counter-screen for ABHD5-PLIN5 interaction inhibitor project, biochemical, split-luciferase complementation, luminescence (AID 651674);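 further: light from luciferase halves that rejoin when HNF4 fusion proteins dimerize; 0% = DMSO only wells and the 100% control is not given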
Details: at 4 µM, hits give high values

Sequence of Hepatocyte nuclear factor 4-alpha (Homo sapiens) (P41235 whole entry, looked up, the tested form may be a part): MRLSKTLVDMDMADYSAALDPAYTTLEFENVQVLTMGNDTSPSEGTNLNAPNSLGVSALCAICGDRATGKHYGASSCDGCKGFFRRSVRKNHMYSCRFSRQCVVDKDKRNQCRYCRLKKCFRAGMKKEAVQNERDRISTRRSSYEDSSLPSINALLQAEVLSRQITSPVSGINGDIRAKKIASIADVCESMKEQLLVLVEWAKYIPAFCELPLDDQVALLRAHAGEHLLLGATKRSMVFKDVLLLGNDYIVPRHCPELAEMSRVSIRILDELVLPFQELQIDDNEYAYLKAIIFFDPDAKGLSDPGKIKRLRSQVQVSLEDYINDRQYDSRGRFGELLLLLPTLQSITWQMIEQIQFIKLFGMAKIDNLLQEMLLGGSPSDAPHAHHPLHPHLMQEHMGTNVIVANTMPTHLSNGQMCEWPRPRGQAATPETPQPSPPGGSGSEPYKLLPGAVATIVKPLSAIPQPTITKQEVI

SMILES | inhibition
CC1=CC(C)(C)Nc2ccc(OC(=O)CN3C(=O)C4CCCCC4C3=O)cc21 (stereo not given) | 52.3% (active)
CC1(C(=O)NCc2cccc3ccccc23)CCN1Cc1ccc(-c2ccccc2)o1 (stereo not given) | 40.2% (active)
N#Cc1ccccc1S(=O)(=O)N1CCN(Cc2c(O)ccc3ccccc23)CC1 | 86.6% (active)
O=C(Nc1ccccc1Cl)/C(Cl)=C(\Cl)S(=O)c1ccccc1 (stereo not given) | 108% (active)
Cc1ccn(C(CC(=O)c2ccc(Br)cc2)C(=O)O)n1 (stereo not given) | 38.9% (active)
COc1ccc2c(c1)c(=Cc1ccc(N(C)C)cc1)c1cc(-c3ccccc3)[n+](C)n12 | 18.1% (active)
O=c1[nH]c(/C=C\c2cccc(C(F)(F)F)c2)nc(O)c1[N+](=O)[O-] | 73.2% (active)
CC1=CC(C)(C)Nc2ccc(OC(=O)C(Cc3ccccc3)N3C(=O)C4CCCCC4C3=O)cc21 (stereo not given) | 15.7% (active)
N#Cc1ccc(C(C(=O)NCc2ccccc2)n2c(=O)c(-c3ccco3)nc3ccccc32)cc1 (stereo not given) | 46.7% (active)
Cn1sc(=O)c2cc(S(=O)(=O)NC3CC3)ccc21 | 106% (active)
c1ccc(CCC2=NCCn3cccc32)cc1 | 4.26%
C=C(C)C(=O)O[C@H]1C/C(C)=C\C(=O)/C=C(\C)[C@H](O)[C@@H]2OC(=O)C(=C)[C@@H]21 | 54.8% (active)
O=C1C=C(c2ccc(Cl)cc2)C(=O)N1Nc1ccccc1 | 107% (active)
Cc1nc2sc(C(c3ccco3)N3CCOCC3)c(O)n2n1 (stereo not given) | -1.74%
CC1(Oc2ccccc2-c2ccno2)CCN(Cc2ccc(-c3ccccc3)o2)C1 (stereo not given) | 48.5% (active)
Cc1ccc(CS(=O)(=O)c2ncc(Cl)c(C(=O)Nc3nnc(C)s3)n2)cc1 | 91.8% (active)
CCS(=O)(=O)Nc1ccc(C2=NN(S(=O)(=O)c3ccc(F)cc3)C(c3ccco3)C2)cc1 (stereo not given) | 9.93%
COc1ccc(N/C=C(\C2OC(=O)c3ccccc32)[N+](=O)[O-])cc1 (stereo not given) | 22.1% (active)
O=C(/C=C(O)/C=C/c1ccc(O)cc1)/C=C/c1ccc(O)cc1 | 74.4% (active)
COc1ccc2c(c1OC)C(=O)OC2Nc1nc(-c2ccccc2)cs1 (stereo not given) | 56.7% (active)
Cc1cccc(NC(=O)c2ccc3nsnc3c2)c1C | -0.5%
Cc1csc(NC(=O)NC2(C(F)(F)F)Oc3ccccc3O2)n1 | 99.4% (active)
Cc1cc(-c2n[nH]c(=S)n2/N=C/C(Br)=C/c2ccccc2)n[nH]1 | 86.5% (active)
CSc1nnc(NC(=O)c2nc(S(=O)(=O)Cc3ccc(C)cc3)ncc2Cl)s1 | 50.1% (active)
O=c1[nH][nH]c2c1[C@H](c1ccc(Cl)cc1)O[C@H](CCc1ccccc1)C2 | 12%
C[C@@H]1C[C@@H]2O[C@H]2/C=C\C=C\C(=O)Cc2c(Cl)c(O)cc(O)c2C(=O)O1 | 47.9% (active)
O=[N+]([O-])c1c(NCCO)cc(Sc2nc3ccccc3s2)c2nonc12 | 115% (active)

SMILES | inhibition
C[C@@H](CN1CCC[C@H]1CN1C(N)=NC[C@@H]1Cc1ccccc1)N1C[C@@H](Cc2ccccc2)N(CCCC2CCCC2)C1=N | 6.92%
CC(=O)N(c1ccc2oc(=O)sc2c1)S(=O)(=O)c1ccc(C)cc1 | 17.5% (active)
CCCOc1ccc(C(=O)C(CCC(CNCC)C(=O)c2ccc(OCCC)cc2)CNCC)cc1 (stereo not given) | 24.2% (active)
Cc1c(CCOC(=O)CC23CC4CC(CC(C)(C4)C2)C3)sc[n+]1Cc1ccc([N+](=O)[O-])cc1 | 5.79%
Cc1ccc(NC(=O)c2cc(-c3ccc(C)o3)nc3ccccc23)nc1 | 44.1% (active)
O=C(/C=C/c1ccc(Cl)c([N+](=O)[O-])c1)c1ccc(O)cc1 | 72.8% (active)
Cc1ccc(Cc2c(-c3ccco3)nc3ccc(Cl)cn23)cc1 | 47.3% (active)
O=C(Cn1nc(CNc2ccc(Cl)cc2)[n+]2c1CCCCC2)c1ccc(Cl)cc1 | 6.95%
CC1(C)CCSC(/C=C/c2ccccc2)=N1 | 91.4% (active)
O=C(c1cccnc1)N(c1cc2sc(=O)oc2c2ccccc12)S(=O)(=O)c1ccccc1 | 104% (active)
CCOC(=O)C(=Cc1ccccc1)C(=O)c1ccccc1 | 97% (active)
COC(=O)/C=C\C(=O)Nc1cccc([N+](=O)[O-])c1 | 109% (active)
COc1cccc2sc(N(CCCN(C)C)C(=O)C(c3ccccc3)c3ccccc3)nc12 | 6.22%
Nc1cccc(OCCCCCOc2cccc(N)c2)c1 | -6.94%
O=C(NNc1c2ccccc2nc2ccccc12)c1cc2ccccc2cc1O | 23.8% (active)
O=C1C(Cl)=C(Oc2ccccc2)C(=O)c2ccccc21 | 105% (active)
CCN1CCC(O)(/C=C/c2ccc(C)cc2)C(C(=O)/C=C/c2ccc(C)cc2)C1 (stereo not given) | 85.5% (active)
O=C(N/N=C/C=C/c1ccco1)c1cccs1 | 39% (active)
COc1ccc(/C=C/C(=O)c2ccc(NS(=O)(=O)c3ccc(C)cc3)cc2)cc1O | 54.5% (active)
CCN(CCCNC(=O)c1ccc2c(c1)NC(=O)CN2C)c1cccc(C)c1 | 76.9% (active)
O=C1/C(=C\c2ccc([N+](=O)[O-])cc2)CS(=O)(=O)C/C1=C/c1ccc([N+](=O)[O-])cc1 | 108% (active)
Cc1ccc2nc(-c3ccco3)c(Cc3cccc(Cl)c3)n2c1 | 49.6% (active)
Cc1nc(-c2ccccc2)sc1C(=O)/C=C/c1ccccc1 | 59.8% (active)
Cc1cc2c(c(=O)n1Cc1ccco1)C(c1ccccc1)C(C#N)=C(N)O2 (stereo not given) | 24.5% (active)
COCCN(CCOC)c1nc(N)c2c(N)nc3c(c2c1C#N)CC(=O)N3Cc1ccc(Cl)cc1 | 9.32%
NC(=O)c1nsc(C(=O)N(CC(=O)NCc2ccc(F)cc2)Cc2ccco2)c1N | 2.04%
COc1ccccc1C1/C(=C(/O)c2ccc(C)cc2)C(=O)C(=O)N1Cc1ccco1 (stereo not given) | 10.7%

SMILES | inhibition
Cc1cccc(C)c1NC(=O)C(c1cccc2ccccc12)n1c(=O)c(-c2ccco2)nc2ccccc21 (stereo not given) | 5.63%
CC(=O)c1ccc(NC(=O)CCc2nnc3ccc(NCc4ccco4)nn23)cc1 | 2.03%
COC(=O)c1cnn2c(C(F)(F)F)cc(-c3ccco3)nc12 | 9.71%
COc1ccc(C(C[N+](=O)[O-])n2nc(C)cc2C)cc1 (stereo not given) | 87.3% (active)
COC(C/C=C/C(=O)[C@@H](C)OCc1ccccc1)OC | 44.4% (active)
COc1ccc2sc(-c3ccccc3OC)c(-c3ccc(OCCN4CCCC4)cc3)c2c1 | 7.03%
Cc1ccc(SC(CC(=O)c2ccc(C(C)(C)C)cc2)C(=O)O)cc1 (stereo not given) | 89.8% (active)
O=C(NCCOCc1ccc(Cl)cc1)c1ncn[nH]1 | 2.01%
CC(=O)Nc1ccc(C=CC(=O)c2ccc([N+](=O)[O-])cc2)cc1 | 82.5% (active)
CCCCOC(=O)CNc1nnc(SCC(=O)OCC)[nH]c1=O | 103% (active)
Cc1cccc(C)c1NC(=O)C(c1ccc(C(F)(F)F)cc1)n1c(=O)c(-c2ccco2)nc2ccccc21 (stereo not given) | 15.7% (active)
O=C(/C=C/c1ccc(Cl)cc1Cl)c1cccnc1 | 105% (active)
O=C(O)c1ccc2c(c1)C(=O)N(c1ccc(/C=C/C(=O)c3ccccc3)cc1)C2=O | 89.2% (active)
COc1ccc(-n2cc(CNC3CCOCC3)c(-c3cccc(F)c3)n2)cc1 | -1.5%
COc1ccc(-c2cc(C(F)(F)F)nc(S(C)(=O)=O)n2)cc1OC | 80.6% (active)
O=C(NNc1ccccn1)c1ccc(Cl)nc1 | -6.91%
CCOC(=O)C(=Cc1ccccc1OC)C(=O)OCC | 51.8% (active)
Cc1cccc(C)c1NC(=O)C(Cl)C(=O)c1ccccc1 (stereo not given) | 58.4% (active)
Cc1cccc(CS(=O)(=O)c2ncc(Cl)c(C(=O)Nc3ccc(F)cc3)n2)c1 | 86.8% (active)
CC1Cc2ccccc2N1CC(=O)Nc1ccc(S(N)(=O)=O)cc1 (stereo not given) | -0.75%
Cc1cccc(NC(=O)c2nc(S(=O)(=O)Cc3ccccc3)ncc2Cl)c1 | 85.1% (active)
O=C(/C(=C/c1cccc(Cl)c1)c1nc2ccccc2[nH]1)c1ccccc1 | 92% (active)
CN1CCC[C@@H]1CCO[C@](C)(c1ccccc1)c1ccc(Cl)cc1 | 9.44%
CCC(C(=O)OCCN(CC)CC)c1ccccc1 (stereo not given) | 32.3% (active)
O=C(Nc1nc(-c2ccco2)c(-c2ccco2)s1)c1ccco1 | 77.9% (active)
CCc1ccc(NC(=O)CSc2nnc(-c3cnccn3)n2Cc2ccco2)cc1 | 25.6% (active)
CCN1/C(=C\c2ccc3ccccc3[n+]2CC)Sc2cc(C)ccc21 | 22.4% (active)

SMILES | inhibition
COC(=O)C1(C)NC(c2ccccc2OC)C2C(=O)N(c3ccccc3)C(=O)C21 (stereo not given) | 2.83%
O=C1C=CC(=O)N1c1ccc(N2CCCCC2)cc1 | 101% (active)
O=C(CCl)Nc1ccc(Sc2ccc(NC(=O)CCl)cc2)cc1 | 28% (active)
Cc1cc(C)nc(S/C=C/C(=O)c2ccccc2)n1 | 106% (active)
COc1ccc(CCNC(=O)c2nnc(CS(=O)(=O)c3ccccc3)o2)cc1OC | 2.92%
O=C(Nc1ccccc1)c1nnsc1S(=O)(=O)c1ccc(Cl)cc1 | 100% (active)
Cc1ccc(NC(=O)Cn2sc3ccccc3c2=O)cc1 | 118% (active)
CCn1c(SC)nc(O)c(C(c2ccc(OC)c(O)c2)c2c(O)nc(SC)n(CC)c2=O)c1=O | 52.2% (active)
O=C1/C(=C\c2ccc(O)cc2)CCC1CNc1ccc(Cl)cc1 (stereo not given) | 50% (active)
COc1ccccc1-n1nnnc1S(=O)(=O)Cc1ccc(Cl)cc1 | 32.1% (active)
COC(=O)c1nc(NC(=O)c2ccc(C(C)(C)C)cc2)n[nH]1 | 4.25%
O=C(NC1CCCCC1)C(c1cc2ccccc2o1)n1c(=O)c(-c2ccco2)nc2ccccc21 (stereo not given) | 12.5% (active)
COc1ccc(CNC(=O)/C(C#N)=C/c2cccc(OC)c2OC)cc1 | 45.7% (active)
CC(C)(C)C1C/C(=C/c2ccco2)C(=O)/C(=C/c2ccco2)C1 (stereo not given) | 78.9% (active)
Cc1cccc(C=CC(=O)c2ccc(Cl)cc2)c1 | 67.2% (active)
CCN(CC)CCN(C(=O)c1ccc2c(c1)CCCC2)c1nc2c(OC)cccc2s1 | 11.7%
O=C(CCN1CCc2ccccc2C(O)(c2ccccc2)C1)c1ccc2c(c1)OCCO2 (stereo not given) | 100% (active)
Cc1ccc(-n2nc(-c3ccco3)cc2C(=O)NCc2cccnc2)cc1 | 79.1% (active)
O=[N+]([O-])/C=C/c1ccc2c(ccn2Cc2ccccc2)c1 | 108% (active)
CN(C)CCCNC(=O)/C=C/c1ccc(OCc2c(F)cccc2Cl)cc1 | 6.86%
OC(CNCC1CCCO1)Cn1c2ccc(Br)cc2c2cc(Br)ccc21 (stereo not given) | -1.25%
Cc1nnnn1/C(=C\c1ccccc1)C(=O)OCC(=O)N1CC2(C)CC1CC(C)(C)C2 (stereo not given) | 46.1% (active)
C=C1C(=O)[C@]23C[C@H]1CCC2[C@@]1(C)C(C[C@@H]3O)[C@](C)(C(=O)O)CC[C@@H]1O (stereo not given in full) | 85.8% (active)
Cc1[nH]c(=O)c(C(=O)/C=C/c2ccccc2)c2c1CCCC2 | 37.9% (active)
